Results as given in the supplement of paper PMC6555819.

Tests used:
Assay in all cases: PBM binding z-score (relative to random genomic background probes); higher = stronger binding; sequences stand for … in GC…GCGATTGACAGCGTAGAATGAAGG
[1] = test system: RARb homodimer (NR concentration 270 nM)
Method in brief: (§1)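 Custom Agilent 4×180K protein-binding microarrays carried double-stranded probes, each with a 34-nt variable region. These regions held direct-repeat seeds, single-nucleotide variants, half-site ablations and random human genomic background sequences. Ligand-free nuclear receptor dimers were incubated on the arrays for 1 h, antibodies against each partner (one per run) detected binding, and scanned fluorescence was regression-normalized. Binding z-scores take the random background probes as reference.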

[2] = test system: RARg:RXRa (NR concentration 270 nM, RXRa partner concentration 90 nM)
Method in brief: as §1

[3] = test system: RARg homodimer (NR concentration 270 nM)
Method in brief: as §1

[4] = test system: RXRa DBDmut IVT, anti-RXR (DBD mutation: RXRa K156A/R161A, NR concentration 90 nM)
Method in brief: as §1

[5] = test system: RXRa homodimer (NR concentration 180 nM)
Method in brief: as §1

[6] = test system: THRa:RXRa (NR concentration 90 nM, RXRa partner concentration 90 nM)
Method in brief: as §1

[7] = test system: THRa homodimer (NR concentration 90 nM)
Method in brief: as §1

[8] = test system: VDR homodimer (NR concentration 270 nM)
Method in brief: as §1

Sequence | PBM binding z-score [1] | PBM binding z-score [2] | PBM binding z-score [3] | PBM binding z-score [4] | PBM binding z-score [5] | PBM binding z-score [6] | PBM binding z-score [7] | PBM binding z-score [8]
GCGACTGGGGCAAAGCACGTTACCATAAGGTTGG | 0.0132 | 0.0263 | 0.422 | -0.0988 | 0.0282 | -0.139 | -0.582 | -0.524
CGCCCAAGGTCAATGCTAGGTCAGTGAAAGCATT | 5.07 | 7.39 | 6.43 | 2.91 | 5.06 | 4.28 | 2.72 | 2.51
TGAATGAGGTTCTAAGATCAGGGAACGTTGCAAA | -0.907 | -0.113 | -0.275 | -0.623 | -0.155 | -0.125 | -0.86 | -0.351
TAGCCTAGGTCATACGGGCCAGTATAGTGTCGGC | 2.87 | 3.74 | 4.43 | 0.941 | 3.22 | 2.92 | 0.814 | 0.783
GCATATAGGTGATACAAGGTGAAAGTCCGATTGT | 0.997 | 0.873 | 0.702 | 0.341 | 0.856 | 4.24 | 0.943 | 0.0464
TAGCCTAGGTCATGGGCGAGTATACCACGCGAAC | 2.97 | 4.08 | 4.15 | 0.379 | 3.57 | 3.11 | 1.11 | 0.339
ATCCCTAGGTAAAGTTCAGTGAAAGATCGATAGA | 2.36 | 1.81 | 1.95 | 1.28 | 1.16 | 1.07 | 0.22 | 2.35
TCTCGGAGGGCACGAAGGTCAGAGCTTTCCAGAG | 3.94 | 4.11 | 3.97 | 0.77 | 2.79 | 2.63 | -0.228 | 1.81
ATCGAAAGGTCGACGAGGTGACTATACACCGTTT | 3.13 | 4.44 | 4.48 | 1.17 | 5.08 | 3.95 | 1.27 | 1.11
AATACACGGTCATCGTAGGCCAGAGTACGCACAG | 2.36 | 2.06 | 2.76 | 0.479 | 1.07 | 2.15 | -0.0649 | 0.733
CCTCGGAGGACAACAGGAGGTCAGAGCAGCCAGA | 3.68 | 3.56 | 3.45 | -0.0172 | 2.05 | 2.86 | 1.04 | 1.14
TCTTGTAGATCAATAGAGATTAAGAAAGTGCGCT | -0.717 | 0.0195 | 0.0177 | 0.545 | 0.326 | -0.317 | -1.06 | -0.336
CCGAGTAGGTTATGGGTCATTCAGGCAACGGTGA | 2.66 | 2.52 | 2.15 | 0.565 | 3.06 | 2.29 | 0.87 | 1.42
CCGACTGGGGCATAAGCTTACCATAAGCCAGCCC | -0.773 | -0.376 | -0.313 | 0.074 | -0.312 | -0.645 | -1.06 | -0.947
TTACCAAAGTGAGCTGAGGTCGTTGATCCAACTC | 0.526 | 0.117 | -0.105 | -0.0811 | 0.805 | 3.02 | 1.36 | 1.95
TCTTGTAGATCAACAGGAGGTTAAGAACGATCGA | 0.615 | 0.992 | 0.377 | 0.686 | 0.967 | 0.923 | -0.518 | -0.0634
CGAACTAGGTCAGAACAGAACAGTGAAGGATGAT | 1.65 | 2.36 | 3.14 | 0.286 | 1.16 | 1.34 | -0.073 | -0.0834
CCGACTGGGGCATAAGTTTACCATAAGCCAGCCC | 0.519 | 0.0613 | 0.233 | 0.17 | -0.0212 | -0.345 | -0.433 | -0.134
CCTTACGGGTCACTCCAGATTATAGCATCGGAGT | 2.58 | 4.16 | 3.98 | 1.28 | 3.98 | 2.65 | 0.098 | 1.39

Sequence | PBM binding z-score [1] | PBM binding z-score [2] | PBM binding z-score [3] | PBM binding z-score [4] | PBM binding z-score [5] | PBM binding z-score [6] | PBM binding z-score [7] | PBM binding z-score [8]
ACTATTAGTTAAGACGAGGGCAACCGATAGGTTG | 1.34 | 0.59 | 0.902 | 0.459 | 0.55 | 1.85 | 0.204 | 0.991
AGAATGAGGTTGTTAAGATCAGGGAATTGCGGTC | 0.126 | 0.00616 | -0.0271 | 1.17 | 0.15 | 0.608 | 0.246 | 0.542
CCTAACAGGCCAATCTGGGTCACTCAAGGCTTGA | 2.38 | 1.47 | 1.75 | 0.498 | 0.758 | 3.85 | 0.717 | 0.191
ATATGTAGGTTACATCCGGGTCATTCATGCTATG | 2.82 | 3.6 | 2.21 | 1.42 | 2.93 | 3.61 | 2.46 | 3.43
CCTACTGTGCCAAGGTCATTGATCAGTCAAAGCA | 3.73 | 3.88 | 3.24 | 2.18 | 3.4 | 3.68 | 3.43 | 3.63
TCTAGTTGGTCAAACGTCACACACTCGAAATGCG | 0.78 | 0.926 | 0.831 | 1.2 | 1.04 | 0.288 | 0.167 | 0.2
AGTCAAAGTTCACTAGGTAACATAAGATTCAGCT | 3.84 | 4.96 | 5.9 | 4.29 | 3.76 | 2.08 | 0.138 | 4.22
ACTCGGAGGACAAAGGTCAGAGCAACGCCAGTGA | 4.24 | 6.11 | 5.43 | 1.26 | 5.09 | 3.55 | 0.599 | 1.14
CATACAGGGGCAGCTAGGCCAGAGTAGGGACGGC | 0.473 | 0.498 | 1.02 | -0.381 | -0.153 | 0.05 | -0.63 | -0.506
CCCACTGGGCCAAAAAGGTCATTGATGCCGATAA | 4.44 | 4.8 | 4.56 | 0.161 | 5.23 | 3.02 | 0.878 | 2.74
TCATATAGGTGAAGGTGAAAGTCGAACGATATGA | 1.3 | 1.42 | 1.48 | 0.518 | 1.6 | 0.793 | -0.343 | -0.0365
CTCGAAAGGTCGGTTAAGGTGAGTATACGGATAA | 2.84 | 2.94 | 3.26 | 0.811 | 2.41 | 4.88 | 2.1 | 0.781
CCTATTAGTTGATCATAAGGGCAACCGAAGCTCG | 1.43 | 0.898 | 0.868 | 0.845 | 0.308 | 1.69 | 1.05 | 1.1
CGAACGAGGACATGAGTTGATAGCAAATGCCGAT | 0.159 | 0.527 | 1.16 | 1.52 | 0.107 | 2.23 | 1.28 | 0.998
TCGAGTAGGTTACCAATGGGCCATTCAGCTTTCT | 0.543 | 0.598 | 0.337 | 0.37 | 0.688 | 0.184 | -0.731 | -0.805
ACAGGCAGGTGATGAAGGTAACTCAGGCTATCAT | 0.415 | -0.159 | 0.118 | -0.414 | 0.0459 | 0.973 | 0.276 | -0.29
AGTCAAAGTTCAGGACGAGGTAACGTACAGCACG | 3.47 | 4.77 | 4.74 | 2.99 | 2.92 | 3.9 | 1.82 | 2.1
TCTATTACTTGAAGGGCAACCGACGAGTCCGTTT | 1.51 | 0.815 | 0.75 | 1.72 | 0.98 | 0.289 | 0.362 | 1.46
GCTTGTAGATCAAGGTTAAGTAAGACTAAGCTAA | 0.397 | 0.425 | 0.177 | 0.147 | 0.706 | 2.36 | -0.276 | -0.509

Sequence | PBM binding z-score [1] | PBM binding z-score [2] | PBM binding z-score [3] | PBM binding z-score [4] | PBM binding z-score [5] | PBM binding z-score [6] | PBM binding z-score [7] | PBM binding z-score [8]
TCGAGTGGGTTACCAATGGGGCATTCAGCTTTCT | 0.278 | 0.678 | -0.504 | -0.00783 | 0.312 | -0.369 | -1.25 | -1.02
GCGACTGGGGCAAAGGAGGTTACCATAAGGTTGG | 1.87 | 1.1 | 1.14 | -0.468 | 1.12 | 3.4 | 0.609 | 0.291
ATCTCTAGGTAACAAGTTGAGTGAAAGAGAGGAC | 0.79 | 0.858 | 0.91 | -0.013 | 0.381 | 1.41 | 0.716 | 0.639
TCTTGCAGATCAAGCAGGTTAAGAAAGCCTGAGT | -0.292 | -0.332 | -0.629 | 0.253 | -0.0969 | 0.0949 | -0.484 | -0.141
CAAACTAGGGCACCGGAAGGTCAAAGTCCGCATG | 4.51 | 5.51 | 4.44 | 0.724 | 3.84 | 3.25 | 0.924 | 1.45
GCTAATAGTTGAAAGGGCAACCGAATGATTCTCG | 2.13 | 1.68 | 1.44 | 0.805 | 1.76 | 0.716 | -0.4 | 0.235
CGAACTAGGTCAGAACAGGAAAGTGAAGGATGAT | 1.61 | 2.35 | 2.9 | 0.506 | 1.07 | 1.29 | 0.124 | -0.115
GCAGACAGGTGAAACGCAGCTAACTCAGGGTGGC | -0.474 | -0.209 | -0.0146 | -0.543 | -0.0388 | -0.192 | -0.872 | -1.11
CCTAGCAGGCCAATCTGGGTGACTCAAGGCTTGA | -0.195 | -0.294 | -0.326 | -0.391 | -0.592 | 2.16 | -0.548 | -0.648
CCTAGCAGGCCAGGGTCACTCGAGCATTTCGCTT | 2.57 | 3.06 | 2.18 | 0.188 | 3.57 | 2.83 | 0.909 | 1.33
TCTCGGAGGACACGAAGGTCGGAGCTTTCCAGAG | 1.42 | 1.23 | 1.5 | 0.608 | 0.322 | 1.64 | 0.121 | 0.0854
CGTCAAAGTTCAACTAGGGTAACGTAAAGCACGC | 4.3 | 5.87 | 6.62 | 4.69 | 5.44 | 5.14 | 0.583 | 4.44
GCATACAGGTGAAACGCAGGTAACTCAGGGTGGC | 0.299 | 1.03 | 0.276 | -0.217 | 0.854 | 1.42 | -0.151 | -0.463
TAGCCTAGGTCAGATCGGGCCCGTATACGCTATA | 1.94 | 2.58 | 3.06 | -0.297 | 1.37 | 2.39 | 0.0174 | -0.316
TCATATAGGTAAAAAGGTGAAAGTCCGTAAGTTA | 2.04 | 2.48 | 1.06 | 1.71 | 2.42 | 1.55 | 0.644 | 0.718
CCTAGCAGGCCAATCTGTGTCACTCAAGGCTTGA | 0.114 | -0.172 | 0.279 | 0.249 | -0.389 | 0.791 | -0.64 | -0.327
CCTTACGGGTGACTGACAGGTTATAGCATTTGGA | 0.601 | 1.07 | 0.559 | 0.115 | 0.941 | 0.72 | -0.154 | -0.209
TAGCCTAGGTCATGCGGGCCAGTCTAGTGTCGGC | 2.8 | 3.86 | 4.19 | 0.255 | 2.42 | 2.75 | 0.583 | 0.569
CGTCCAAGGTCAGACAGGTCAGTGAATGCCGAGT | 4.84 | 5.32 | 6.13 | 3.11 | 4.43 | 3.97 | 2.16 | 3.77
